# Sm TGR block – S. mansoni TGR enzyme inhibition; Q962Y6; purified TGR, DTNB reduction, TNB absorbance 405 nm; Potency, µM (series often up to 114 µM), inactives show top-dose activity change, negative = inhibition, most hits filed as inhibitors; hit rate 3% among 360,000; AID 485364; note: % is set by controls: 0 for no effect and ±100 for the full control effect; nearly all actives have a fitted effect of over 60% in size
#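 Kinetic colorimetric format: TGR-catalysed, NADPH-driven DTNB reduction monitored via TNB absorbance. Enzyme dispensed at 20 nM; compound exposure 15 min at room temperature before reaction start.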
# Pf growth 48h – P. falciparum growth inhibition at 48 hours (one generation); P. falciparum luciferase growth in erythrocytes, 48 h; Potency, µM (doses to about 28.7 µM), for inactives: at the top dose activity change, negative = inhibition, hits mostly inhibitors; hit rate 5.9% among 310,000; AID 504832; note: % is set by controls: 0 for no effect and ±100 for the full control effect
#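 Cell-based growth assay: transgenic P. falciparum expressing firefly luciferase, cultured in red cells within RPMI 1640 containing 0.5% w/v Albumax, 24 mM bicarbonate and gentamycin. A drop in luciferase activity indicates inhibition.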
# AMA1 RON2 block – disrupts binding of P. falciparum AMA1 to RON2; AID 720542; hit rate 0.2% among 360,000; Potency, µM (titrated, usually from 58.2 µM), for inactives: top-dose activity change, negative = inhibition, most hits filed as inhibitors; AlphaScreen AMA1-biotinylated RON2 peptide binding;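 note: 0% = vehicle wells and -100% = peptide control; nearly all actives have a fitted effect of over 45% in size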
#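 AMA1 (3D7) with his tag at 25 nM final met compounds first, then biotinylated RON2 peptide at 25 nM; detection used donor plus acceptor beads, 10 µg/mL apiece, read by AlphaScreen after 30 min at room temperature.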
# NS1 inh – influenza NS1 inhibition; AID 2326; Potency, µM (titrated, usually from 46.1 µM), inactives show at the top dose activity, positive = more growth; hit rate 0.4% among 270,000; calls by dose curve; note: actives are rising curves; nearly all actives have a fitted effect of over 50% in size
#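 Growth recovery, yeast-based: influenza A NS1 expressed in S. cerevisiae causes slow growth, and suppressors are detected by OD600. The parent strain without NS1 is used as positive control.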
# Pf growth 96h – P. falciparum growth inhibition at 96 hour, primary screen for plastid delayed-death inhibitors | P. falciparum luciferase reporter growth, 96 h | Potency, µM (titrated, usually from 28.7 µM), for inactives: at the top dose activity change, negative = inhibition, actives largely listed as inhibitors | hit rate 6.9% among 320,000; note: % is set by controls: 0 for no effect and ±100 for the full control effect
#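 Two-generation exposure (96 h) targets delayed-death phenotype. Reporter parasites carrying integrated firefly luciferase, in red cells at 2% hematocrit and 0.05% parasitemia final, kept at 37 C, 5% CO2; luminescence loss indicates inhibition.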
# * = called active by the depositor; ? = inconclusive; / = not tested or not shown; [ ] = another dose, or the depositor's remark. Rows were chosen to be rich in hits. Some 11% of all compounds tested hit in one or more screens of this group. Unless noted, calls come from the whole dose curve; as a rule, active = well fitted curve in the direction sought with a large enough effect; inconclusive = small, poorly fitted or top-dose-only effect, or another doubt; inactive = no such curve, though single readings can be large; an effect the other way counts as inactive or inconclusive. Potency is the fitted concentration of half-maximal effect.
SMILES,Sm TGR block,Pf growth 48h,AMA1 RON2 block,NS1 inh,Pf growth 96h
COc1cccc(CC(=O)NNC(=O)CN(C)S(=O)(=O)c2ccc(C)cc2)c1,/,/,88.7%,/,/
Cc1cc(C)n(-c2nc3ccccc3c(=O)n2OCC(=O)N(C)C)n1,14.4%,?,-2.8%,-5.6%,1.7%
CCCCNC(=O)/C(C#N)=C/c1ccc(C(=O)OC)cc1,2.1%,3.8%,6.1%,/,-19.6%
Cc1c(Cl)cccc1NC(=O)NCc1ccccn1,39.8µM*,-6.2%,21.2%,-3.7%,-3.5%
CCOC(=O)c1c(N)sc(C(O)(C(F)(F)F)C(F)(F)F)c1-c1ccc(OC)cc1OC,0.0%,11.7µM*,-1.2%,-69.8%,?
COC(=O)c1ccc(CSC(=N)N)o1,-0.7%,?,7.4%,1.0%,47.3%
Cc1c(N(C)S(=O)(=O)c2cc(C(=O)N3CCCC3)ccc2Cl)c(=O)n(-c2ccccc2)n1C,-10.7%,13.1µM*,54.1%,13.6%,4.65µM*
Cc1ccc(S(=O)(=O)N2CCCCC2)cc1NC(=O)c1cc(F)c(F)c(F)c1F,/,/,3.4%,/,/
CCn1c(=O)c(CCC(=O)NCC2CCCO2)c(C)c2c(C)nn(-c3ccc(C)cc3)c21 (stereo not given),3.4%,5.22µM*,3.2%,-7.6%,-16.3%
COc1ccc(C)cc1N(C(=O)c1ccccc1F)c1nc2ccccc2s1,0.0%,9.28µM*,-5.3%,?,16.5µM*
CCOC(=O)c1ccc(N2C(=O)CC(Nc3ccc(CCO)cc3)C2=O)cc1 (stereo not given),-21.2%,0.0%,20.2%,1.4%,44.1%
CC(=O)CSc1ccc(-c2nc3ccccc3[nH]2)cn1,-6.9%,74.6%,-1.0%,-38.3%,8.28µM*
Cn1cc(C(=O)N/N=C/c2c(O)ccc3ccccc23)ccc1=O,-4.0%,2.62µM*,?,/,28.3%
Cc1ccccc1-c1csc(C(O)(c2ccccc2)C(F)(F)F)n1 (stereo not given),/,/,0.8%,/,/
COc1cc(C=NCC2OCCc3ccccc32)cc(OC)c1 (stereo not given),7.9%,8.2%,-4.0%,-35.3%,9.28µM*
CCC(C(=O)NCCc1c[nH]c2ccc(C)cc12)c1ccccc1 (stereo not given),13.6%,?,-2.3%,-8.9%,14.7µM*
Cc1ccc(C)c(N2N=C(C(=O)Nc3cccc(S(=O)(=O)N4CCCCC4)c3)CCC2=O)c1,-3.7%,4.65µM*,-10.0%,/,4.65µM*
Cc1cc(C)cc(OCCSc2nc3ccc(NC(=O)c4ccc5c(c4)OCO5)cc3s2)c1,-5.0%,/,/,/,/
COc1ccc(N2CCN(C(=O)c3ccc(CS(=O)(=O)c4ccc(Br)cc4)o3)CC2)cc1,7.4%,?,-10.6%,5.3%,?
c1cc(CN2CCCCC2)cc(OCCCNc2nc3ccccc3s2)c1,/,13.5µM*,-16.9%,-22.6%,4.78µM*
Cc1ccc(N=C2NC(=O)/C(=C/c3cn(C)c4ccccc34)S2)cc1C,-4.4%,?,-19.0%,?,4.65µM*
COc1cc(C(=S)N2CCCC2)cc(OC)c1OC,-0.7%,32.2%[1.15 µM],-3.4%,0.5%,139.3%
CCO[C@H]1OC(C(=O)N2CCN(Cc3ccc4c(c3)OCO4)CC2)=C[C@@H](C2CC2)[C@@H]1CCCO,2.9%,?,3.7%,-4.5%,7.38µM*
O=C(COC(=O)c1ccccc1Oc1ccccc1)NCc1ccco1,15.8µM*,0.1%,-26.3%,-17.9%,-5.5%
CCNC(=S)N1CCN(C(c2ccccc2)c2ccccc2)CC1,-7.7%,13.1µM*,-6.8%,-7.7%,8.28µM*
SMILES,Sm TGR block,Pf growth 48h,AMA1 RON2 block,NS1 inh,Pf growth 96h
CCS(=O)(=O)c1ncc(Cl)c(C(=O)N2CCN(c3ccc(OC)cc3)CC2)n1,35.5µM*,/,/,/,/
O=C(NCc1ccco1)c1ccc(COc2cc(Cl)ccc2Cl)cc1,-10.5%,5.22µM*,-0.5%[11.6 µM],2.0%,?
O=C(c1ccc(N2CCN(C(=O)c3ccc(F)cc3F)CC2)cc1)c1cccc(F)c1,0.0%,?,-0.7%,-23.0%,10.4µM*
COCCN=c1scc(-c2cccs2)n1/N=C(\C)c1ccco1,?,13.1%,1.7%,/,?
Cc1cc(C(=O)C(=O)O)c(C)n1-c1ccc(Cl)cc1,4.6%,-2.4%,-1.4%,-1.1%,-5.0%
O=C(c1cc(-c2cccnc2)nc2ccccc12)N1CCN(S(=O)(=O)c2cccs2)CC1,-4.9%,11.7µM*,14.1%,/,13.1µM*
CCN(CC)c1ccc(C(=O)NNC(=O)CN2C(=O)NC(C)(c3ccccc3)C2=O)cc1 (stereo not given),-11.8%,-6.1%,68.5%,/,-13.7%
C=C(CO)CC1CC(O)[C@]2(C)OC3CC4OC5C[C@]6(C)O[C@]7(C)CCC8OC9C[C@]%10(C)OC%11C(C)=CC(=O)OC%11CC%10OC9C[C@@H](C)C8OC7CC6O[C@]5(C)C/C=C\C4OC3CC2O1 (stereo not given in full),3.7%,/,2.3%,3.5%,/
Cc1nn(Cc2ccccc2Cl)c(C)c1C(=O)N(C)CC(=O)Nc1cccc(F)c1,-28.6%,13.1µM*,30.1%,/,?
CCOC(=O)c1cnn(-c2c(Cc3ccccc3)c(C)nc3c(-c4ccccc4)c(C)nn23)c1N,0.3%,11.7µM*,-6.4%,0.9%,/
Cc1ccc(C)c(S(=O)(=O)N2CCN(c3nc(CN4CCOCC4)nc4sc(C)c(C)c34)CC2)c1,-9.4%,11.7µM*,-17.1%,/,11.7µM*
Cc1ccc(S(=O)(=O)N2CCN(C(=O)COC(=O)COc3ccccc3)CC2)cc1,12.0%[11.4 µM],/,-7.1%,-7.6%,2.5%
N#CC(=C=[N-])C1=C(C#N)C(c2ccccc2F)C([n+]2ccccc2)C(O)(C2CC2)N1 (stereo not given),-25.8%,11.0%,1.9%,-0.1%,/
Cc1cc(C)c(S(=O)(=O)N2CCCC(C(=O)N3CCOCC3)C2)c(C)c1 (stereo not given),4.3%,10.8%,-3.5%,-2.6%,-0.1%
O=c1[nH]c2cc3c(cc2cc1C(c1nnnn1CC1CCCO1)N1CCCCCC1)OCO3 (stereo not given),?,33.9%,/,5.1%,/
O=C1N(Cc2cccnc2)C[C@@H]2C[C@@H](c3cccc(OCc4ccccc4)c3)N3CCC[C@@]123,-31.8%,?,-2.4%,-3.3%,?
Cc1ccc(NC(=O)c2cc(=O)c3ccccc3o2)cc1S(=O)(=O)N1CCOCC1,9.4%,8.28µM*,-1.7%,-9.5%,4.65µM*
Cc1ccsc1C(=O)N(c1nc2ccccc2s1)c1c(C)cccc1C,-10.6%,11.7µM*,-5.4%,6.7%,8.28µM*
CCN1C(=O)c2ccccc2S(=O)c2ccc(C(=O)N3CCN(c4ccccc4OC)CC3)cc21 (stereo not given),-8.5%,/,/,/,/
CN1CCN(CCc2nc3cc(NC(=O)COc4ccc(Cl)cc4)ccc3n2C)CC1,?,?,33.2%,-6.3%,9.28µM*
CCN1C[C@@H]2[C@@H]3C(=O)N(C)C(=O)[C@@H]3[C@](Cc3ccccc3)(C1=O)N2C(=O)c1ccc(F)cc1,/,/,1.6%,/,/
CCc1nc2ccc(C(=O)NCCc3ccc(OC)c(OC)c3)cc2nc1CC,-3.3%,-10.5%,3.2%,-7.4%,?
O=C(CC(c1cccs1)N1Cc2ccccc2C1=O)Nc1cccc(F)c1 (stereo not given),6.3%,/,/,/,/
N#CCSc1nnc(C2CCCCC2)n1Cc1ccccc1,4.7%,-15.1%,3.3%,-1.3%,3.29µM*

# Screens: PubChem BioAssay, National Center for Advancing Translational Sciences (NCATS)
